According to PubChem BioAssay (EPA / NIEHS):
The source made the active and inactive calls. Rule for the calls: active = hit-call score of the fitted dose curve at least 0.9, where 1 is the maximum; inactive = score below 0.9.

Experiments:
[1] = APR_HepG2_NuclearSize_72hr: Apredica 72-hour HepG2 Assay for Nuclear Size (AID 2282925); conditions: high-content imaging, actives raise or lower the signal
In short: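 Nuclear size was read by high-content imaging of Hoechst 33342 stain after formaldehyde fixation. Compounds ran 72 h on HepG2 at 0.39 to 200 uM, with final DMSO 0.5% v/v. Curves fitted both directions relative to DMSO control.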

[2] = ATG_CRE_CIS: Attagene CIS-FACTORIAL HepG2 Assay for human cAMP Responsive Element (CRE) binding protein 3 (AID 2282926); conditions: HepG2 CRE cis-reporter, Attagene multiplexed mRNA; actives raise or lower the signal
In short: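 Liver-derived HepG2, transfected with a CRE-containing reporter panel, exposed 24 h; transcript levels sized and quantified by capillary electrophoresis of labelled amplicons; signal changes either way referenced to vehicle.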

[3] = target: CCAAT/enhancer-binding protein beta (Homo sapiens) (UniProt P17676); assay: ATG_C_EBP_CIS: Attagene CIS-FACTORIAL HepG2 Assay for human CCAAT/Enhancer Binding Protein (C/EBP) beta (AID 2282927); conditions: HepG2 Attagene cis-factorial transcription factor reporter; actives raise or lower the signal
Chain of CCAAT/enhancer-binding protein beta (Homo sapiens) (P17676 whole entry, looked up): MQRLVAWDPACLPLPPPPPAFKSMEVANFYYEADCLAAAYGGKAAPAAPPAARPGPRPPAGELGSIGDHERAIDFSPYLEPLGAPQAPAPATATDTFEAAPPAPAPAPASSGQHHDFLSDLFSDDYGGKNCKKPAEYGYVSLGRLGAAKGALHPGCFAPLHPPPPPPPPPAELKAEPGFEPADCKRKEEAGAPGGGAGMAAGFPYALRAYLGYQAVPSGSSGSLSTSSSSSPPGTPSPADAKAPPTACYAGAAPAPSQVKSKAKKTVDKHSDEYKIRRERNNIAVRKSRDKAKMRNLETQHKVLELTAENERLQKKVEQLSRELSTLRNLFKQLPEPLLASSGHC
In short: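 Changes in reporter mRNA, rather than exogenous chimeric receptor activity, reflect native C/EBP signalling in transfected HepG2 cells dosed for 24 h; transcripts are detected by RT-PCR and capillary electrophoresis.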

[4] = ATG_CMV_CIS: Attagene CIS-FACTORIAL HepG2 Assay for human CMV (Internal Marker) (AID 2282928); conditions: HepG2 CMV promoter reporter, transcription factor profiling; actives raise or lower the signal;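 note: endpoint acts as a background internal control marker rather than a target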
In short: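 Readout: fluorescent reporter cDNA fragments separated by capillary electrophoresis after RT-PCR and HpaI cut. Cells: HepG2 carrying transfected cis-promoter reporter constructs, dosed 24 h. Endpoint serves as background internal-marker control, fit bidirectionally versus DMSO.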

[5] = ATG_DR4_LXR_CIS: Attagene CIS-FACTORIAL HepG2 Assay for human Liver X Receptor (LXR), DR4 submotif (AID 2282929); conditions: HepG2 Attagene DR4 cis-reporter, mRNA transcription; actives raise or lower the signal
In short: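 After transient transfection with multiplexed cis-promoter reporter units, HepG2 cells received test chemicals for 24 h. Reporter mRNA induction, detected by fluorescence after RT-PCR and capillary electrophoresis, was scored relative to DMSO.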

[6] = ATG_AP_1_CIS: Attagene CIS-FACTORIAL HepG2 Assay for human Activator Protein 1 (AP-1) (AID 2282931); conditions: HepG2 Attagene cis-factorial AP-1 reporter mRNA; actives raise or lower the signal
In short: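 After 24 h incubation with test chemical, RNA from transfected HepG2 cells was reverse-transcribed, amplified, fluorescently labelled and digested before capillary electrophoresis. Reporters were driven by cis-regulatory promoters; activity fitted bidirectionally versus DMSO.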

[7] = ATG_AP_2_CIS: Attagene CIS-FACTORIAL HepG2 Assay for human Activator Protein 2 (AP-2) (AID 2282932); conditions: HepG2 AP-2 cis-reporter, Attagene transcription factor profiling; actives raise or lower the signal
In short: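 Endogenous transcription factor activity is reported through transfected multiplex reporter constructs in HepG2, after 24 h of compound exposure. Transcripts were quantified by RT-PCR and capillary electrophoresis of fluorescent fragments. Bidirectional fit against DMSO.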

[8] = ATG_BRE_CIS: Attagene CIS-FACTORIAL HepG2 Assay for human Bone Morphogenetic Protein (BMP) Response Element (BRE) (AID 2282933); conditions: HepG2 BMP response element reporter, Attagene transcription factor profiling; actives raise or lower the signal
In short: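 HepG2 cells transiently transfected with CIS reporter units (endogenous TF activity, BMP response element), dosed 24 h. Reporter mRNA quantified by RT-PCR, fluorescent labelling and capillary electrophoresis; bidirectional fit vs DMSO baseline.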

[9] = target: Retinoic acid receptor alpha (Homo sapiens) (UniProt P10276); assay: ATG_DR5_RAR_CIS: Attagene CIS-FACTORIAL HepG2 Assay for human Retinoic Acid Receptor Alpha (RARE), DR5 submotif (AID 2282934); conditions: HepG2 Attagene cis-factorial RARE DR5 reporter, mRNA; actives raise or lower the signal
Chain of Retinoic acid receptor alpha (Homo sapiens) (P10276 whole entry, looked up): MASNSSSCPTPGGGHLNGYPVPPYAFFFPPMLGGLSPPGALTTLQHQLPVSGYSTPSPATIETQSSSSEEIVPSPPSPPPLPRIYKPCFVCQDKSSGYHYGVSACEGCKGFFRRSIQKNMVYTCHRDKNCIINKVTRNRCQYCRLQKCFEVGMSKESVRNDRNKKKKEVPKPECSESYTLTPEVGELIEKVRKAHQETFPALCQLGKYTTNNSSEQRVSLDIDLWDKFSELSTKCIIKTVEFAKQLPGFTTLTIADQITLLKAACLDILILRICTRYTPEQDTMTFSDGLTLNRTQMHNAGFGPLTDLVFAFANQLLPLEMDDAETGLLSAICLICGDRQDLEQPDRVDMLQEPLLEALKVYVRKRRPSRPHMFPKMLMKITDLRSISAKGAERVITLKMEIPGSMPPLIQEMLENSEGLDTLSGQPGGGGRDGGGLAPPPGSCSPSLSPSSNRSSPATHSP
In short: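 HepG2, transient cis-reporter transfection, 24 h exposure. mRNA readout: RT-PCR, FAM label, HpaI cut, capillary electrophoresis. DMSO baseline, gain/loss fitting.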

[10] = target: Transcription factor E2F1 (Homo sapiens) (UniProt Q01094); assay: ATG_E2F_CIS: Attagene CIS-FACTORIAL HepG2 Assay for human E2F Transcription Factor 1 (AID 2282935); conditions: HepG2 Attagene cis-reporter, E2F reporter RNA transcripts; actives raise or lower the signal
Chain of Transcription factor E2F1 (Homo sapiens) (Q01094 whole entry, looked up): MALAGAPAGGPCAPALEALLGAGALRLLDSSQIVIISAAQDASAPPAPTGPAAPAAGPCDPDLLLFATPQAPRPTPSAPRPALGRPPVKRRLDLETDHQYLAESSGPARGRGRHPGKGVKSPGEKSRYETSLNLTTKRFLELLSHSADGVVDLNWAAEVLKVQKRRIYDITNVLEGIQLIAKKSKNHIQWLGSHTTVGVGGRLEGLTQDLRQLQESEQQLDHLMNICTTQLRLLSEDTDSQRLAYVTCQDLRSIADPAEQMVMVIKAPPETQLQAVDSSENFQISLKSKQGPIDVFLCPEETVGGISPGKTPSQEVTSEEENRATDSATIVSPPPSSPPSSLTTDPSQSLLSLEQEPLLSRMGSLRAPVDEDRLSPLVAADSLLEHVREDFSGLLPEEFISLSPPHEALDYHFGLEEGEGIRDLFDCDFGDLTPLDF
In short: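 Gain or loss of reporter transcript, fitted against DMSO, reflects E2F1-driven transcription. Transiently transfected HepG2 dosed 24 h before RNA isolation. Quantified by fluorescent RT-PCR products separated by capillary electrophoresis.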

[11] = ATG_E_Box_CIS: Attagene CIS-FACTORIAL HepG2 Assay for human Enhancer Box (E-box) (AID 2282936); conditions: HepG2 E-box cis-reporter transcription, actives raise or lower the signal
In short: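 E-box-driven reporter transcripts measured in transiently transfected HepG2 after 24 h exposure: RNA reverse-transcribed, PCR-amplified, fluorescently labelled, digested and resolved by capillary electrophoresis. Gain or loss relative to DMSO.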

[12] = ATG_M_61_CIS: Attagene CIS-FACTORIAL HepG2 Assay for M61 Transcription Factor (Internal Marker) (AID 2282937); conditions: HepG2 Attagene CIS-FACTORIAL M61 internal marker reporter; actives raise or lower the signal
In short: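 Using transiently transfected HepG2 liver cells, reporter transcript levels were assessed 24 h post-dosing by RT-PCR and capillary electrophoresis. Changes in either direction were fitted relative to DMSO controls.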

[13] = ATG_M_19_CIS: Attagene CIS-FACTORIAL HepG2 Assay for M19 Transcription Factor (Internal Marker) (AID 2282939); conditions: HepG2 Attagene CIS-FACTORIAL M19 internal marker reporter; actives raise or lower the signal
In short: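 HepG2 cells transiently transfected with cis-regulated multiplexed reporter units, dosed 24 h. Reporter mRNA quantified by RT-PCR and capillary electrophoresis; internal background marker fitted bidirectionally versus DMSO.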

[14] = ATG_ERE_CIS: Attagene CIS-FACTORIAL HepG2 Assay for Estrogen Response Element (ERE) (AID 2282940); conditions: HepG2 ERE cis-reporter, Attagene RNA transcript; actives raise or lower the signal
In short: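 HepG2 cells transiently transfected with multiplexed cis-element reporter units, measuring endogenous transcription factor activity; ERE reporter mRNA quantified after 24 h exposure by RT-PCR, fluorescent labelling, HpaI digestion and capillary electrophoresis. Bidirectional change versus DMSO.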

[15] = ATG_Ets_CIS: Attagene CIS-FACTORIAL HepG2 Assay for human Erythroblast Transformation Specific (ETS) (AID 2282941); conditions: HepG2 ETS cis-reporter transcription, actives raise or lower the signal
In short: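 RT-PCR/capillary electrophoresis fluorescence read-out of reporter mRNA; HepG2 transient multi-reporter transfection; 24 h compound exposure; gain or loss of signal fitted bidirectionally relative to DMSO.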

[16] = ATG_GATA_CIS: Attagene CIS-FACTORIAL HepG2 Assay for human GATA Binding Protein (AID 2282944); conditions: HepG2 GATA cis-element reporter, Attagene multiplex mRNA; actives raise or lower the signal
In short: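 HepG2 cells transiently transfected with multiplexed cis-element reporter units measure endogenous GATA activity; after 24 h compound exposure, reporter mRNA quantified by RT-PCR and capillary electrophoresis. Changes fitted in both directions vs DMSO.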

[17] = target: Aryl hydrocarbon receptor (Homo sapiens) (UniProt P35869); assay: ATG_Ahr_CIS: Attagene CIS-FACTORIAL HepG2 Assay for human Aryl Hydrocarbon Receptor (Ahr) (AID 2282930); conditions: HepG2 AhR cis-factorial reporter transcription; actives raise or lower the signal
Chain of Aryl hydrocarbon receptor (Homo sapiens) (P35869 whole entry, looked up): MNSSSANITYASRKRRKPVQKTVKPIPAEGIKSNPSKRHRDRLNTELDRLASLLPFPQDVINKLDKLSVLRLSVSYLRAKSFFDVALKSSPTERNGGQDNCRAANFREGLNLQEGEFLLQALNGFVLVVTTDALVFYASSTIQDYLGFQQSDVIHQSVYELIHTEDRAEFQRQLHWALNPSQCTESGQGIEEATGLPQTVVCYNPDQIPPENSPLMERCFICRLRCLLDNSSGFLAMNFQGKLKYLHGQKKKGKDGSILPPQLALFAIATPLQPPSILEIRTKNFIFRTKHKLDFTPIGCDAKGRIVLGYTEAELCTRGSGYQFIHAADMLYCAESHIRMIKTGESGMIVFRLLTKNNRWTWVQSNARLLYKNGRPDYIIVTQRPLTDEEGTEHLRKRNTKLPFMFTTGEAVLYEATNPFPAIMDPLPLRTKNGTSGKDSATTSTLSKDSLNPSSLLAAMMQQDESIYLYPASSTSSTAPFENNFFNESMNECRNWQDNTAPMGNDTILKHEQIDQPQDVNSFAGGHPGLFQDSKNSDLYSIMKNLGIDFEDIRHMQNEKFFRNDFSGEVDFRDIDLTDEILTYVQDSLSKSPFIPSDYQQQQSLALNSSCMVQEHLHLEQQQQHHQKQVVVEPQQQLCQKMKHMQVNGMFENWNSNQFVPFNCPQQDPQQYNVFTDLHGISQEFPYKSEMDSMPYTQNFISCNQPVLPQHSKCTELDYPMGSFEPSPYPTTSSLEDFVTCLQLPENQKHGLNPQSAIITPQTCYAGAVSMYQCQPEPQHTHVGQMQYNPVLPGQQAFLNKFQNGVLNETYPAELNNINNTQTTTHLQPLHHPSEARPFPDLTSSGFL
In short: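 HepG2, transient MRTU (cis) transfection, 24 h exposure. RNA → cDNA → PCR → 6-FAM primer extension → HpaI 2 h 37 C → CE. Fit: bidirectional, DMSO baseline.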

[18] = ATG_FoxO_CIS: Attagene CIS-FACTORIAL HepG2 Assay for human Forkhead box O (FoxO) (AID 2282943); conditions: HepG2 Attagene cis-reporter, FoxO element, mRNA; actives raise or lower the signal
In short: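 Human hepatoma HepG2 cells carry transiently introduced reporter transcription units controlled by cis promoter elements. Chemical treatment lasted 24 h, and mRNA signal was compared with DMSO.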

[19] = ATG_EGR_CIS: Attagene CIS-FACTORIAL HepG2 Assay for human Early Growth Response 1 (EGR1) (AID 2282938); conditions: HepG2 Attagene CIS-FACTORIAL EGR reporter mRNA; actives raise or lower the signal
In short: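 Fluorescent capillary-electrophoresis signal of reporter cDNA fragments serves as read-out. HepG2 cells bear transiently transfected cis-promoter reporter units and are exposed 24 h; gain- or loss-of-signal is fitted against DMSO.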

[20] = target: Hepatocyte nuclear factor 3-beta (Homo sapiens) (UniProt Q9Y261); assay: ATG_FoxA2_CIS: Attagene CIS-FACTORIAL HepG2 Assay for human Forkhead box A2 (FOXA2) (AID 2282942); conditions: HepG2 cis-reporter transcription factor activity, 24 h; actives raise or lower the signal
Chain of Hepatocyte nuclear factor 3-beta (Homo sapiens) (Q9Y261 whole entry, looked up, the tested form may be a part): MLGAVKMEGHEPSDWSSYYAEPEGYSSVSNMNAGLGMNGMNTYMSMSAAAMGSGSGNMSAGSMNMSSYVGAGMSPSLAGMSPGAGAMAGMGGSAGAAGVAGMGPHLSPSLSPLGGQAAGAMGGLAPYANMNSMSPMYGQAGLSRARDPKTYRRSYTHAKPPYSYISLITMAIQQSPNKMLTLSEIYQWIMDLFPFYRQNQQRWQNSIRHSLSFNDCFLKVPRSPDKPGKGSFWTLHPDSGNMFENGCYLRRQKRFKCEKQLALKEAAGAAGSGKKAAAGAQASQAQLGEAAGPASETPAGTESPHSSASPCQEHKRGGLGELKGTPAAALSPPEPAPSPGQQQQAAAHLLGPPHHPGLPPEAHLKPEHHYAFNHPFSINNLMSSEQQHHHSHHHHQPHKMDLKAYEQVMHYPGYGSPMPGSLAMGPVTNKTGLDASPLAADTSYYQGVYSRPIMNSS
In short: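 Fluorescence signal of reporter cDNA fragments, separated by capillary electrophoresis, reflects endogenous transcription factor activity in transfected HepG2 after 24 h. Both increases and decreases fitted against DMSO.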

Measured: AC50

CCCCOC(=O)c1ccccc1
inactive: [1] | [2] | [3] | [4] | [5] | [6] | [7] | [8] | [9] | [10] | [11] | [12] | [13] | [14] | [15] | [16]

c1ccc2cc3ccccc3cc2c1
inactive: [1] | [2] | [3] | [4] | [5] | [17] | [6] | [7] | [8] | [9] | [10] | [11] | [12] | [13] | [14] | [15] | [18] | [16]

CCc1cccc(CC)c1N
inactive: [1] | [2] | [3] | [4] | [5] | [17] | [6] | [7] | [8] | [10] | [11] | [12] | [19] | [13] | [14] | [15] | [18] | [16]

O=C(O)[C@H](O)[C@@H](O)C(=O)O
inactive: [1] | [2] | [3] | [4] | [5] | [17] | [6] | [7] | [8] | [10] | [11] | [12] | [19] | [13] | [14] | [15] | [20] | [18] | [16]

CCCCCOC(C)=O
inactive: [1] | [2] | [3] | [4] | [5] | [17] | [6] | [7] | [8] | [9] | [10] | [11] | [12] | [13] | [14] | [15] | [20] | [18] | [16]

Cc1nc(-c2ccccn2)ncc1C(=O)Nn1cc(C)c2cc(F)ccc21
inactive: [1] | [2] | [3] | [4] | [5] | [6] | [7] | [8] | [9] | [10] | [11] | [12] | [13] | [14] | [15] | [18] | [16]

CCOc1ccc2[nH]cc(C(=O)NCc3ccccc3)c(=O)c2n1
active: [17] 4.77 µM
inactive: [1] | [2] | [3] | [4] | [5] | [6] | [7] | [8] | [9] | [10] | [11] | [12] | [13] | [14] | [15] | [20] | [18] | [16]

CC(C)CCCCCCOC(=O)C1CCCCC1C(=O)OCCCCCCC(C)C (stereo not given)
active: [17] 84.8 µM
inactive: [1] | [2] | [3] | [4] | [5] | [6] | [7] | [8] | [9] | [10] | [11] | [12] | [13] | [14] | [15] | [20] | [16]

CCCCN1C(=O)[C@@H]([C@H](O)C2CCCCC2)NC(=O)C12CCN(Cc1ccc(Oc3ccc(C(=O)O)cc3)cc1)CC2
active: [3] 32.9 µM | [5] 71.5 µM
inactive: [1] | [2] | [4] | [17] | [6] | [7] | [8] | [10] | [11] | [12] | [13] | [14] | [15] | [18] | [16]

Cn1cc[nH]c1=S
inactive: [1] | [2] | [3] | [4] | [17] | [6] | [7] | [8] | [9] | [10] | [11] | [12] | [19] | [13] | [14] | [15] | [16]

OC(CCl)CCl
inactive: [1] | [2] | [3] | [4] | [5] | [17] | [6] | [7] | [8] | [10] | [11] | [12] | [19] | [13] | [14] | [15] | [18] | [16]

CNC(C)=O
inactive: [1] | [2] | [3] | [4] | [5] | [17] | [6] | [7] | [8] | [9] | [10] | [11] | [12] | [19] | [13] | [14] | [15] | [16]

O=S(=O)(O)c1ccc(N=Nc2c(O)ccc3cc(S(=O)(=O)O)ccc23)cc1
inactive: [1] | [2] | [3] | [4] | [5] | [17] | [6] | [7] | [8] | [9] | [10] | [11] | [12] | [13] | [14] | [15] | [18] | [16]

OC[C@H]1O[C@@](CO)(O[C@H]2O[C@H](CO)[C@@H](O)[C@H](O)[C@H]2O)[C@@H](O)[C@@H]1O
inactive: [1] | [2] | [3] | [4] | [5] | [17] | [6] | [7] | [8] | [9] | [10] | [11] | [12] | [19] | [13] | [14] | [15] | [16]
